The full data set covers some 6,500 targets. This sample favours those with a hit. About 2% of all pairs of compound and target were hits.

The record followed here is the supplement of paper PMC11006884.

UniProt O75976, sequence (O75976 whole entry): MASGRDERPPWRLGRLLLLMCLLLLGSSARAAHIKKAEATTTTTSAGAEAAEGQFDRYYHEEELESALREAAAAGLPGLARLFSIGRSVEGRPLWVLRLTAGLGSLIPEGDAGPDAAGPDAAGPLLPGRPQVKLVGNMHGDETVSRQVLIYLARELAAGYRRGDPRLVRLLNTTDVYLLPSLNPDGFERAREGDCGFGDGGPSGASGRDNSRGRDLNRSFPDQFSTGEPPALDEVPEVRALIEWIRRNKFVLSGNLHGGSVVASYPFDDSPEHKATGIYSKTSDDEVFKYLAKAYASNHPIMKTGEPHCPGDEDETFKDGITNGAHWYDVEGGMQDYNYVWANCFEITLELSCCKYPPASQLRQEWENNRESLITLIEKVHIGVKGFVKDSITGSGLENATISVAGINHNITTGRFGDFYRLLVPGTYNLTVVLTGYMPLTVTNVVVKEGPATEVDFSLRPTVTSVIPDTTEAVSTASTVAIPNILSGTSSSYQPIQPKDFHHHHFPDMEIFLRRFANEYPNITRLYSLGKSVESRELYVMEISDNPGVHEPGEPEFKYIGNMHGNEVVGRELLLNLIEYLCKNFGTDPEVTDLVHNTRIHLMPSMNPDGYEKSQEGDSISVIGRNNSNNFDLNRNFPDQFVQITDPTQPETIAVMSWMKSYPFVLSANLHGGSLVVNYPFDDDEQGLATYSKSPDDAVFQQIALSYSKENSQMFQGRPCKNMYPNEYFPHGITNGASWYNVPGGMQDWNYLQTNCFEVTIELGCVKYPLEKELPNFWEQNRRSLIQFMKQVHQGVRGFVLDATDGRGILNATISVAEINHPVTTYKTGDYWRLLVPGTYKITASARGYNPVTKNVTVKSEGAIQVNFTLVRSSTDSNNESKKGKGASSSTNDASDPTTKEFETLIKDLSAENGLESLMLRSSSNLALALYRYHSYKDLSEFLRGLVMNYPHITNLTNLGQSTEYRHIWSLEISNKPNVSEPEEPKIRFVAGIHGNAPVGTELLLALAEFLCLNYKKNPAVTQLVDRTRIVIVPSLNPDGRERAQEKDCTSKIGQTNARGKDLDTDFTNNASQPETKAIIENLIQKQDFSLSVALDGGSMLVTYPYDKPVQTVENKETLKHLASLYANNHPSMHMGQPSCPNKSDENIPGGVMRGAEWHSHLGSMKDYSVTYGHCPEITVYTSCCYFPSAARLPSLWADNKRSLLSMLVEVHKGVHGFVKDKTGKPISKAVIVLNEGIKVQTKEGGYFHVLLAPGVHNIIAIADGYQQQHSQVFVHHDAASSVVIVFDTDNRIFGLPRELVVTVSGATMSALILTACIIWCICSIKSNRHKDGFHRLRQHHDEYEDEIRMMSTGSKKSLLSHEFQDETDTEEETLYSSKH
UniProt O00429, sequence (O00429 whole entry, looked up): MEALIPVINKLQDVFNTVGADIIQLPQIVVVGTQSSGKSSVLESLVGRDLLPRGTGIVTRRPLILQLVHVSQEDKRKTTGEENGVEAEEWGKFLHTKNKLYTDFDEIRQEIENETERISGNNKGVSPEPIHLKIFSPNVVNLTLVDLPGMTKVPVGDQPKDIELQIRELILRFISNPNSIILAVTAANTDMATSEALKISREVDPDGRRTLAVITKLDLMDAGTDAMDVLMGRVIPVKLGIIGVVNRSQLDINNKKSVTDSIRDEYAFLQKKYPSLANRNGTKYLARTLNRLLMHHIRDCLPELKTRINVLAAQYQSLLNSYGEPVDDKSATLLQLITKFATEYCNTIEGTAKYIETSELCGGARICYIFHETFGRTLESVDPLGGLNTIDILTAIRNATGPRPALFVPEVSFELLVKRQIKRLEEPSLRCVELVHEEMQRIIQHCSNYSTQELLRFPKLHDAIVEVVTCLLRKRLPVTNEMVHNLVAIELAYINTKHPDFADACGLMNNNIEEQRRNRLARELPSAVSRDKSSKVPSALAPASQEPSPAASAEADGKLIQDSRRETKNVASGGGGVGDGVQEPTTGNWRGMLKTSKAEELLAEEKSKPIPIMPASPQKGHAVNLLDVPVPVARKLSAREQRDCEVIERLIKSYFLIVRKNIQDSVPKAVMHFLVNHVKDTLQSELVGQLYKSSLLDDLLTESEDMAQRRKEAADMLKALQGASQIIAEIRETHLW
UniProt O75351, sequence (O75351 whole entry): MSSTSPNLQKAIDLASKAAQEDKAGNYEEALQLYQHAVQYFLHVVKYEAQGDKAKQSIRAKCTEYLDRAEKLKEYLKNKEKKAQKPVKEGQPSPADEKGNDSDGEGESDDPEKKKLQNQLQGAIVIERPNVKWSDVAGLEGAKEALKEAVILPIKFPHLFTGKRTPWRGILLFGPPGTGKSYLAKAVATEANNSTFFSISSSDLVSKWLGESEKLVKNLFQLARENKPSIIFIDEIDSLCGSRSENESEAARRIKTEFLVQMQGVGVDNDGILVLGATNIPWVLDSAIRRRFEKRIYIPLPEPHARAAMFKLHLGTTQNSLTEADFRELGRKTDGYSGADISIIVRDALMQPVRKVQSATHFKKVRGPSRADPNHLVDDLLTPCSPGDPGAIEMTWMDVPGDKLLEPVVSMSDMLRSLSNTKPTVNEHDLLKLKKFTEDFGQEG
UniProt A8CG34, sequence (A8CG34 whole entry): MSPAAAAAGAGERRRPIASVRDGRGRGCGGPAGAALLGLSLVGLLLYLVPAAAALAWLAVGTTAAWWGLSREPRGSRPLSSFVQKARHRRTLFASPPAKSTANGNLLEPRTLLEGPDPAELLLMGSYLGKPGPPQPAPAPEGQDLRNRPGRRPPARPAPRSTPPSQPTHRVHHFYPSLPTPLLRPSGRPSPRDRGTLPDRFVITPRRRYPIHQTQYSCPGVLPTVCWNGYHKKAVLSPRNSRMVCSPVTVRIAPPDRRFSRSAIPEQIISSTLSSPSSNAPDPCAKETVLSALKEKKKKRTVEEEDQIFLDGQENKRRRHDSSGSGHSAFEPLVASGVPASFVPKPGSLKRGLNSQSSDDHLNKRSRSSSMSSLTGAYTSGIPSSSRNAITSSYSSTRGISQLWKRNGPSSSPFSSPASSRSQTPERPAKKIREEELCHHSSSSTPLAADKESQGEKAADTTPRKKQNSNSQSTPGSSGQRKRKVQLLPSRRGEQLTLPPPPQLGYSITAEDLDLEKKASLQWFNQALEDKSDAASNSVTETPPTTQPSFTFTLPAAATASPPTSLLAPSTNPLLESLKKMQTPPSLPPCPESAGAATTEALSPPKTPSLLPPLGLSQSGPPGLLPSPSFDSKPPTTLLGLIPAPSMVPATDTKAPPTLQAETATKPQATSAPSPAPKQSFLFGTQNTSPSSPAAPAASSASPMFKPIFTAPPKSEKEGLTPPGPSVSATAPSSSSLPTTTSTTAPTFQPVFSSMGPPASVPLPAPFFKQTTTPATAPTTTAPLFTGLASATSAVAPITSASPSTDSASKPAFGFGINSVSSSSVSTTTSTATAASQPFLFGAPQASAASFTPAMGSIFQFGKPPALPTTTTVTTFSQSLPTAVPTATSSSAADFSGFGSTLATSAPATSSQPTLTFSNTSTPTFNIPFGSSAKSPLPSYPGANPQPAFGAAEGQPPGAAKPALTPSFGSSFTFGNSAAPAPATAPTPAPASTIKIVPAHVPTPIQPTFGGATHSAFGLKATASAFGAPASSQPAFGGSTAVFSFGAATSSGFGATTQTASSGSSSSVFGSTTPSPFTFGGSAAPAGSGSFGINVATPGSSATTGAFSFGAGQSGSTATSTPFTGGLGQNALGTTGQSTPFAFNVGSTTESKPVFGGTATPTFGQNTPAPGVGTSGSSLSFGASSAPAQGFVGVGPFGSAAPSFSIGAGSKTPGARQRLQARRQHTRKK
UniProt O14545, sequence (O14545 whole entry, looked up): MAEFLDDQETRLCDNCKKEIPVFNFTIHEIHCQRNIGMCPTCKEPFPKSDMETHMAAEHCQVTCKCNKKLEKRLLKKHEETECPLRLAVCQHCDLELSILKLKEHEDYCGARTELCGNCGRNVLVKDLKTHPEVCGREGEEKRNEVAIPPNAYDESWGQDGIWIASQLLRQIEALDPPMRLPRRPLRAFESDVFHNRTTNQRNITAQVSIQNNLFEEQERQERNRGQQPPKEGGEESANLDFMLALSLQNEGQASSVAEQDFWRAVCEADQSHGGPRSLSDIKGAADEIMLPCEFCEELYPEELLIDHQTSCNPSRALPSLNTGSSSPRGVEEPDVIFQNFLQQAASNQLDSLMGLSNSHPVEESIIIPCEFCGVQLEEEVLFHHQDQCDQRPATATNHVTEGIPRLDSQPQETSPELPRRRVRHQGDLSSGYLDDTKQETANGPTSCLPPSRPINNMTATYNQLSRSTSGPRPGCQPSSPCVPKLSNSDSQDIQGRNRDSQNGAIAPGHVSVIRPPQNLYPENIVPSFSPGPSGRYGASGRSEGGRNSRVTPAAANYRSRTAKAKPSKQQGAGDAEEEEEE
UniProt O43353, sequence (O43353 whole entry, looked up): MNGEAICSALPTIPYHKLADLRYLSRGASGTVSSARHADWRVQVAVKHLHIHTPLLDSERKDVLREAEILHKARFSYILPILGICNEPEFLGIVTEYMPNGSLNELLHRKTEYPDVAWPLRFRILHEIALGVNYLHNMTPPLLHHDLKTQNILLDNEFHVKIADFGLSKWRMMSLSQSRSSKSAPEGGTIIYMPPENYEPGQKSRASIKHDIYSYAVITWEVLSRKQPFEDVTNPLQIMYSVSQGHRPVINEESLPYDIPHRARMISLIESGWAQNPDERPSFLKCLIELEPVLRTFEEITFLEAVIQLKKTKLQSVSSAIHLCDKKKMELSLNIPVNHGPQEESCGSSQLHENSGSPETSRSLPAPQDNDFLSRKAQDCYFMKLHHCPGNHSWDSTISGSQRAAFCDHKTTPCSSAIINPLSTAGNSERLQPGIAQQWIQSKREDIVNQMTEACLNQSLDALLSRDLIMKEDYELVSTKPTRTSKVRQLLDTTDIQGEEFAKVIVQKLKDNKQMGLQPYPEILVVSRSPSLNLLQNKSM
UniProt O75348, sequence (O75348 whole entry, looked up): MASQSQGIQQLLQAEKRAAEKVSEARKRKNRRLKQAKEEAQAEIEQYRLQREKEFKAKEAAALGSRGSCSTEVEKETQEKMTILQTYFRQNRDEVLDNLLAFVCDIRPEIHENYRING

Compound in this experiment: COC(=O)C#Cc1ccccc1 [methyl 3-phenylpropiolate]
As to the kind of experiment: log2 ratio of iodoacetamide-alkyne labeling of the cysteine site, DMSO over compound (competition); higher = stronger covalent engagement of the cysteine by the compound, active = 1 or more. The settings on record: 500 µM; treatment time 1 h; system: HEK293T cell lysate. The method, boiled down: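 HEK293T lysate (2 mg/mL) was incubated with electrophile (500 µM) or vehicle for 1 h at ambient temperature and then with iodoacetamide alkyne for 1 h. Labelled proteins were clicked to sCIP-TMT reagents, pooled, digested, enriched on streptavidin and measured by Orbitrap Eclipse LC-MS/MS with FAIMS, with FragPipe quantification. The per-cysteine log2 competition ratio is mean control-channel reporter intensity over mean compound-channel reporter intensity. Across three replicates with duplicate channels, cysteines quantified in only one replicate were excluded.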
Consider PRPF4 C237 (UniProt O43172), for which the “log2 ratio of iodoacetamide-alkyne labeling” value (“log2 ratio” for short) was 1.42 (active).
To FLNB C660 (UniProt O75369) belongs 0.476 (inactive); to PGRMC2 C159 (UniProt O15173), 0.159 (inactive); to RPP40 C49 (UniProt O75818), 0.0974 (inactive).
On to TRAFD1 C476 (UniProt O14545), for which the “log2 ratio” value was 1.55 (active).
To UniProt O00567_C211 belongs 1.14 (active).
To ATOX1 C12 (UniProt O00244) belongs 1.27 (active); to UniProt A0MZ66_C565, 0.734 (inactive); to UniProt O43303_C535, 0.837 (inactive).
To DNM1L C446 (UniProt O00429) belongs 0.102 (inactive); to EXOC5 C111 (UniProt O00471), 0.297 (inactive); to EIF3D C437 (UniProt O15371), -0.116 (inactive).
As to IDH3B C233 (UniProt O43837), the “log2 ratio” value is 0.394 (inactive).
To UniProt O94822_C186 belongs -0.317 (inactive).
For PFAS C1285 (UniProt O15067), the “log2 ratio” value was 1.36 (active).
With EIF5B C720 (UniProt O60841) the figure was 0.266 (inactive).
Consider RIPK2 C414 (UniProt O43353), for which the “log2 ratio” value was 1.35 (active).
To SF3B1 C677 (UniProt O75533) belongs 0.316 (inactive); to SART1 C645 (UniProt O43290), 0.0232 (inactive); to SF3B1 C1059 (UniProt O75533), 0.247 (inactive).
For the target CPD C582 (UniProt O75976), the “log2 ratio” value is 0.145 (inactive).
To PJA2 C224 (UniProt O43164) belongs 0.22 (inactive).
With OGT C620 (UniProt O15294) the figure was 1.35 (active); with TBC1D4 C6 (UniProt O60343), 0.373 (inactive).
To VPS4B C240 (UniProt O75351) belongs 0.188 (inactive); to EIF3D C196 (UniProt O15371), 0.719 (inactive).
For POM121C C438 (UniProt A8CG34), the “log2 ratio” value is 1.04 (active).
To ANKRD17 C58 (UniProt O75179) belongs 1.35 (active).
With ATP6V1G1 C104 (UniProt O75348) the figure was 0.03 (inactive).
With A0AVT1_C347 the figure was 2.27 (active); with HEXIM1 C84 (UniProt O94992), 1.3 (active); with NVL C192 (UniProt O15381), 0.306 (inactive).
For UniProt O14628_C178, the “log2 ratio” value was 1.09 (active).
With UniProt O43929_C16 the figure was 0.153 (inactive); with XPO1 C164 (UniProt O14980), -0.00596 (inactive).
FLNB C455 (UniProt O75369): the “log2 ratio” value was 1.24 (active).
In the case of STX16 C150 (UniProt O14662), the “log2 ratio” value was 0.0256 (inactive).
With UniProt O75153_C153 the figure was 0.605 (inactive).
